PubChem BioAssay (EPA / NIEHS)
“And” between values parts separate entries of the source, which are not always exact repeats. Equal values may be shown once. Records with an inconclusive call do not appear. Where a structure was tested more than once in an assay, its records may differ in their call. The source made the active and inactive calls. Rule for the calls, unless noted: active = hit-call score of the fitted dose curve at least 0.9, where 1 is the maximum; inactive = score below 0.9.

Tests used:
[1] = read-out: Interleukin-8 (IL8), CXCL8 (gene 3576); test: BSK_3C_IL8: BioMAP Diversity Plus: 3C Assay for Interleukin-8 (IL8) Biomarker Activity (AID 2283020); settings: primary human endothelial cells (HUVEC); actives raise or lower the signal
In short: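 Endothelial primary cells of human umbilical vein origin are dosed with chemical; after 24 h the IL-8 biomarker is measured by ELISA, and concentration–response is fitted in both directions versus DMSO.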

[2] = read-out: Monokine induced gamma interferon (MIG), CXCL9 (gene 4283); test: BSK_3C_MIG: BioMAP Diversity Plus: 3C Assay for Monokine induced gamma interferon (MIG) Biomarker Activity (AID 2283021); settings: primary human endothelial cells (HUVEC); actives raise or lower the signal;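 for AC50: MIG protein level measured by immunoassay in the treated endothelial cultures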
In short: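 Endothelial primary cells (human umbilical vein) are dosed with test chemical in the 3C system. MIG levels are measured by ELISA at 24 h and fitted in both directions relative to DMSO.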

[3] = biological target: human Vitamin D Receptor (VDR), VDR (gene 7421) (UniProt P11473); test: ATG_VDR_TRANS: Attagene TRANS-FACTORIAL HepG2 Assay for human Vitamin D Receptor (VDR) (AID 2283022; active = hit-call score of the fitted dose curve at least 0.9, where 1 is the maximum)
Sequence of human Vitamin D Receptor (VDR), VDR (gene 7421) (P11473 whole entry, looked up, the tested form may be a part): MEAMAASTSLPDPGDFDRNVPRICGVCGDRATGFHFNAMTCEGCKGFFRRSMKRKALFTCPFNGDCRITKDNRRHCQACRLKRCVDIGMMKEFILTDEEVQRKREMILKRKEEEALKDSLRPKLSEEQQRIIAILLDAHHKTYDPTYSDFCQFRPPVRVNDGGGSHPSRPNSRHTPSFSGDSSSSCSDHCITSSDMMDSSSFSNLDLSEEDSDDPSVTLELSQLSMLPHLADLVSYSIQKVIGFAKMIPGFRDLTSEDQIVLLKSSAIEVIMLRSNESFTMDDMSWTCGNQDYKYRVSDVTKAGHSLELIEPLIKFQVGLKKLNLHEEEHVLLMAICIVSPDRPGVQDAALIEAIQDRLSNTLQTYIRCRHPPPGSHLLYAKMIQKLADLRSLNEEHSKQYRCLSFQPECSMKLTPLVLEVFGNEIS
In short: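 HepG2 cells were transiently transfected with multiple GAL4-UAS reporter units, so signal reflects exogenous chimeric receptor-Gal4 activity. After 24 h compound exposure, reporter mRNA was measured by RT-PCR, fluorescent labelling and capillary electrophoresis, fitted for gain of signal versus DMSO.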

[4] = BSK_3C_SRB: Viability Assessment in the BioMAP Diversity Plus: 3C Assay (AID 2283023); settings: primary human endothelial cells (HUVEC);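 note: fitted both ways against DMSO so a hit may be signal rise or drop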
In short: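 Primary human umbilical vein endothelial cells in the 3C system were read 24 h after compound dosing. Total protein was stained with 0.1% sulforhodamine B after 10% TCA fixation and read at 560 nm, with bidirectional fitting against DMSO as baseline.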

[5] = read-out: Matrix Metallopeptidase 1 (MMP1), MMP1 (gene 4312); test: BSK_BE3C_MMP1: BioMAP Diversity Plus: BE3C Assay for Matrix Metallopeptidase 1 (MMP1) Biomarker Activity (AID 2283024); settings: primary human bronchial epithelial cells; actives raise or lower the signal
In short: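 MMP1 signal, measured by ELISA after a 24 h chemical exposure of human primary bronchial epithelial cells, is analysed with bidirectional fitting using DMSO as negative control.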

[6] = BSK_3C_Vis: BioMAP Diversity Plus: 3C Assay for Morphology Visualization (AID 2283025); settings: primary human endothelial cells (HUVEC);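 note: fitted both ways so gain or loss versus DMSO counts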
In short: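 Morphology read by light microscopy serves as a background control for the multiplexed 3C assay in human umbilical vein endothelial cells, taken 24 h after dosing, with DMSO as the negative control and bidirectional curve fitting.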

[7] = read-out: Pselectin, SELP (gene 6403); test: BSK_4H_Pselectin: BioMAP Diversity Plus: 4H Assay for Pselectin Biomarker Activity (AID 2283026); settings: primary human endothelial cells (HUVEC); actives raise or lower the signal
In short: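 Endothelial primary cells (human umbilical vein) are dosed, incubated 24 h, and assayed for surface P-selectin by ELISA; responses in either direction are fitted relative to the DMSO negative control.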

[8] = BSK_4H_SRB: Viability Assessment in the BioMAP Diversity Plus: 4H Assay (AID 2283027); settings: primary human endothelial cells (HUVEC);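 note: cells exposed to compound for 24 h before staining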;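 for AC50: curves fitted both ways versus DMSO so AC50 may be loss or gain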
In short: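 Cytotoxicity readout: sulforhodamine B (0.1%) staining of total protein after 10% TCA fixation, measured at 560 nm in human umbilical vein endothelium at 24 h. DMSO set the baseline; fitting was bidirectional.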

[9] = BSK_BE3C_SRB: Viability Assessment in the BioMAP Diversity Plus: BE3C Assay (AID 2283028); settings: primary human bronchial epithelial cells;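 for AC50: fitted both ways so AC50 may mark signal gain or loss versus DMSO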
In short: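 Human primary bronchial epithelial cells were exposed to test chemicals for 24 h. Total protein in parallel cultures was then measured by staining with 0.1% sulforhodamine B after 10% TCA fixation, with absorbance read at 560 nm. Activity was fitted bidirectionally against DMSO.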

[10] = read-out: Thrombomodulin, THBD (gene 7056); test: BSK_3C_Thrombomodulin: BioMAP Diversity Plus: 3C Assay for Thrombomodulin Biomarker Activity (AID 2283029); settings: primary human endothelial cells (HUVEC); actives raise or lower the signal
In short: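 Endothelial cells from umbilical vein are dosed with test chemical and incubated 24 h. Thrombomodulin is then quantified by ELISA, with DMSO serving as negative control and activity baseline.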

[11] = read-out: Urokinase-type plasminogen activator receptor (uPAR), PLAUR (gene 5329); test: BSK_4H_uPAR: BioMAP Diversity Plus: 4H Assay for Urokinase-type plasminogen activator receptor (uPAR) Biomarker Activity (AID 2283030); settings: primary human endothelial cells (HUVEC); actives raise or lower the signal
In short: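 Primary human umbilical vein endothelial cells were exposed to chemical for 24 h before cell-surface uPAR was quantified by ELISA. Activity was fitted bidirectionally against the DMSO negative control baseline.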

[12] = read-out: Vascular endothelial growth factor receptor 2 (Homo sapiens) (UniProt P35968); test: BSK_4H_VEGFRII: BioMAP Diversity Plus: 4H Assay for Vascular endothelial growth factor receptor 2 (VEGFR2) Biomarker Activity (AID 2283031); settings: primary human endothelial cells (HUVEC); actives raise or lower the signal;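 for AC50: cell-surface VEGFR2 protein level quantified by ELISA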
In short: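 Primary human umbilical vein endothelial cells in the BioMAP 4H system were dosed with test chemical, and 24 h later VEGFRII was measured by ELISA. Activity was fitted bidirectionally against DMSO as negative control and baseline.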

[13] = read-out: Human Leukocyte Antigen - DR isotype (HLADR), HLA-DRA (gene 3122); test: BSK_BE3C_HLADR: BioMAP Diversity Plus: BE3C Assay for Human Leukocyte Antigen - DR isotype (HLADR) Biomarker Activity (AID 2283032); settings: primary human bronchial epithelial cells; actives raise or lower the signal
In short: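 Chemicals are dosed onto BE3C bronchial epithelial cultures of human origin and left 24 h. HLA-DR is then measured by ELISA, and the endpoint is fitted in both directions using DMSO as the activity baseline.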

[14] = read-out: Vascular cell adhesion molecule 1 (VCAM1), VCAM1 (gene 7412); test: BSK_4H_VCAM1: BioMAP Diversity Plus: 4H Assay for Vascular cell adhesion molecule 1 (VCAM1) Biomarker Activity (AID 2283033); settings: primary human endothelial cells (HUVEC); actives raise or lower the signal
In short: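 Chemicals are added to primary human umbilical vein endothelial cells. After 24 h, VCAM-1 levels are measured by ELISA. Values come from bidirectional fitting referenced to DMSO.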

[15] = read-out: Interferon-gamma inducible Protein 10 (IP10), CXCL10 (gene 3627); test: BSK_BE3C_IP10: BioMAP Diversity Plus: BE3C Assay for Interferon-gamma inducible Protein 10 (IP10) Biomarker Activity (AID 2283034); settings: primary human bronchial epithelial cells; actives raise or lower the signal
In short: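 IP-10 quantified by ELISA serves as the endpoint. Cells: primary human bronchial epithelium, read 24 h after compound addition. Activity is derived by bidirectional fitting with DMSO as negative control.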

[16] = read-out: Transforming growth factor beta 1 (TGFb1), TGFB1 (gene 7040); test: BSK_BE3C_TGFb1: BioMAP Diversity Plus: BE3C Assay for Transforming growth factor beta 1 (TGFb1) Biomarker Activity (AID 2283036); settings: primary human bronchial epithelial cells; actives raise or lower the signal
In short: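 Bronchial epithelial primary cells are treated with test chemical, then TGF-b1 is quantified by ELISA after 24 hours. Values derive from bidirectional fitting against DMSO, with cytotoxicity checked by SRB staining in parallel cultures.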

[17] = read-out: Plasminogen activator inhibitor-1 (PAI1), SERPINE1 (gene 5054); test: BSK_BE3C_PAI1: BioMAP Diversity Plus: BE3C Assay for Plasminogen activator inhibitor-1 (PAI1) Biomarker Activity (AID 2283037); settings: primary human bronchial epithelial cells; actives raise or lower the signal
In short: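 Values derive from bidirectional fitting against DMSO baseline of PAI-1 levels, measured by ELISA in human bronchial epithelial cells 24 h after compound addition.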

[18] = read-out: urokinase plasminogen activator (uPA), PLAU (gene 5328); test: BSK_BE3C_uPA: BioMAP Diversity Plus: BE3C Assay for urokinase plasminogen activator (uPA) Biomarker Activity (AID 2283038); settings: primary human bronchial epithelial cells; actives raise or lower the signal
In short: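 Human primary bronchial epithelial cells were exposed to chemical for 24 h, then uPA levels were measured by ELISA. Responses were fitted bidirectionally against DMSO as negative control and baseline. Parallel SRB staining of total protein gauged overt cytotoxicity.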

[19] = read-out: Urokinase-type plasminogen activator receptor (uPAR), PLAUR (gene 5329); test: BSK_BE3C_uPAR: BioMAP Diversity Plus: BE3C Assay for Urokinase-type plasminogen activator receptor (uPAR) Biomarker Activity (AID 2283039); settings: primary human bronchial epithelial cells; actives raise or lower the signal
In short: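 Steps: dose human primary bronchial epithelial cells, incubate 24 h, measure uPAR by ELISA, then fit gain- or loss-of-signal response bidirectionally relative to DMSO.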

[20] = read-out: Monokine induced gamma interferon (MIG), CXCL9 (gene 4283); test: BSK_BE3C_MIG: BioMAP Diversity Plus: BE3C Assay for Monokine induced gamma interferon (MIG) Biomarker Activity (AID 2283035); settings: primary human bronchial epithelial cells; actives raise or lower the signal
In short: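 hu bronchial epithelial 1° cells, 24 h cpd; MIG by ELISA; bidirectional fit, DMSO = baseline.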

Measured: AC50

N#Cc1cc([N+](=O)[O-])ccc1N
not listed: [20]
inactive: all other assays above

O=P1(N(CCCl)CCCl)NCCCO1 (stereo not drawn)
inactive: all assays above

CCCN(CCC)c1c([N+](=O)[O-])cc(C(C)C)cc1[N+](=O)[O-]
active: [1] 31.2 µM | [4] 28.9 µM | [8] 32.8 µM | [12] 20 µM | [13] 5.79 µM | [14] 23.2 µM
not listed: [20]
inactive: all other assays above

CCCCCCCc1ccc(O)cc1
active: [1] 38.1 µM | [2] 38.4 µM | [4] 39.2 µM | [5] 37.5 µM | [6] 22.3 µM | [7] 30.9 µM | [8] 36.1 µM | [9] 38.1 µM | [11] 38.4 µM | [13] 32.1 µM | [14] 35.1 µM | [15] 35 µM | [20] 37.6 µM | [16] 37.3 µM | [17] 39.3 µM | [18] 39.1 µM | [19] 39.3 µM
inactive: [3] | [10] | [12]

OCC(F)(F)OC(F)(F)C(F)(F)OC(F)(F)C(F)(F)OC(F)(F)CO
inactive: [1] | [2] | [3] | [4] | [5] | [7] | [8] | [9] | [10] | [11] | [12] | [14] | [20] | [17] | [18] | [19]
active: [4] 30 µM | [5] 39.8 µM | [8] 30 µM | [13] 45.5 µM and 30 µM | [15] 44.9 µM and 35.8 µM

N#Cc1c(-c2ccc(Cl)cc2)[nH]c(C(F)(F)F)c1Br
active: [1] 0.0221 µM | [4] 1.61 µM | [6] 7.8 µM | [7] 0.117 µM | [8] 0.0374 µM | [10] 5.07 µM | [11] 0.13 µM | [12] 0.016 µM | [13] 4.08 µM | [14] 1.69 µM | [15] 4.45 µM | [16] 0.0307 µM | [19] 0.656 µM
inactive: [2] | [3] | [5] | [9] | [17] | [18]
